Records with an inconclusive call do not appear. The source made the active and inactive calls. Rule for the calls, unless noted: active = hit-call score of the fitted dose curve at least 0.9, where 1 is the maximum; inconclusive = response in the unintended direction; inactive = score below 0.9.
What was measured:
[1] = ATG_TCF_b_cat_CIS: Attagene CIS-FACTORIAL HepG2 Assay for human T-Cell-Factor with beta-catenin (TCF/b-cat) (AID 2282965; active = hit-call score of the fitted dose curve at least 0.9, where 1 is the maximum; inactive = score below 0.9); conditions: HepG2 TCF/beta-catenin cis-reporter transcription, actives raise or lower the signal
Method in brief: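 HepG2, transient MRTU transfection, cis-element-driven reporters (endogenous TFs). 24 h compound exposure. Readout: reporter mRNA by RT-PCR + 6-FAM primer extension, HpaI digest, capillary electrophoresis. Gain/loss fit vs DMSO baseline.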

[2] = ATG_TAL_CIS: Attagene CIS-FACTORIAL HepG2 Assay for human TAL Basal Promoter (AID 2282966; active = hit-call score of the fitted dose curve at least 0.9, where 1 is the maximum; inactive = score below 0.9;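 note: background control endpoint measuring basal TAL promoter reporter mRNA not a specific factor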); conditions: HepG2 Attagene cis-factorial TAL promoter reporter; actives raise or lower the signal
Method in brief: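 Basal-promoter background-control endpoint from a multiplexed HepG2 reporter panel. Cells were exposed 24 h, then reporter mRNA was read by RT-PCR/CE fluorescence and fitted in both directions relative to DMSO.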

[3] = ATG_TGFb_CIS: Attagene CIS-FACTORIAL HepG2 Assay for human Transforming Growth Factor (TGF) (AID 2282967; active = hit-call score of the fitted dose curve at least 0.9, where 1 is the maximum; inactive = score below 0.9); conditions: HepG2 Attagene CIS TGFb reporter, mRNA transcription; actives raise or lower the signal
Method in brief: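 Bidirectional fitting relative to DMSO gave the endpoint. Underlying data: reporter mRNA from HepG2 cells carrying transiently transfected cis-regulated reporter constructs, harvested 24 h after dosing and analyzed by RT-PCR and capillary electrophoresis.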

[4] = ATG_VDRE_CIS: Attagene CIS-FACTORIAL HepG2 Assay for human Vitamin D Receptor Element (VDRE) (AID 2282968; active = hit-call score of the fitted dose curve at least 0.9, where 1 is the maximum; inactive = score below 0.9); conditions: HepG2 VDRE cis-reporter transcription, actives raise or lower the signal
Method in brief: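 Compounds were applied for 24 h to HepG2 cells transfected with promoter-regulated reporter units. Total RNA was reverse-transcribed, and reporter amplicons were fluorescently labelled and sized by capillary electrophoresis.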

[5] = biological target: Estrogen receptor (Homo sapiens) (UniProt P03372); test: ATG_ERa_TRANS: Attagene TRANS-FACTORIAL HepG2 Assay for human Estrogen Receptor alpha (ERa) (AID 2282970); conditions: HepG2 Attagene TRANS ERa GAL4 reporter, mRNA
Method in brief: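 Gal4-fusion ERa transactivation, measured as reporter transcript level in transiently transfected HepG2 cells. Exposure 24 h; RT-PCR plus capillary electrophoresis with fluorescence detection.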

[6] = biological target: Steroid hormone receptor ERR1 (Homo sapiens) (UniProt P11474); test: ATG_ERRa_TRANS: Attagene TRANS-FACTORIAL HepG2 Assay for human Estrogen-Related Receptor alpha (ERRa) (AID 2282971); conditions: HepG2 Attagene TRANS reporter, ERRa transactivation
Method in brief: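 HepG2 cells transiently transfected with GAL4-UAS reporter units and chimeric NR-Gal4 constructs; after 24 hour compound incubation, reporter mRNA quantified by RT-PCR, fluorescent labelling and capillary electrophoresis, gain of signal versus DMSO.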

[7] = biological target: X-box-binding protein 1 (Homo sapiens) (UniProt P17861); test: ATG_Xbp1_CIS: Attagene CIS-FACTORIAL HepG2 Assay for human X-box Binding Protein 1 (XBP1) (AID 2282972; active = hit-call score of the fitted dose curve at least 0.9, where 1 is the maximum; inactive = score below 0.9); conditions: HepG2 XBP1 cis-element reporter, Attagene multiplex; actives raise or lower the signal
Method in brief: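 Human hepatoma HepG2, cis-element reporter system, 24 h treatment; mRNA quantified by RT-PCR/CE fluorescence; fit relative to DMSO.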

[8] = ATG_M_19_TRANS: Attagene TRANS-FACTORIAL HepG2 Assay for M19 Transcription Factor (Internal Marker) (AID 2282974); conditions: HepG2 Attagene TRANS-FACTORIAL M19 internal marker reporter
Method in brief: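 Using RT-PCR and capillary electrophoresis, reporter mRNA from transiently transfected human HepG2 cells was quantified following 24 h exposure; activity was fitted in the positive direction against DMSO.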

[9] = biological target: Estrogen-related receptor gamma (Homo sapiens) (UniProt P62508); test: ATG_ERRg_TRANS: Attagene TRANS-FACTORIAL HepG2 Assay for human Estrogen-Related Receptor gamma (ERRg) (AID 2282977); conditions: HepG2 Attagene TRANS reporter, ERRg transactivation;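 note: hits increase reporter signal over DMSO so potencies reflect activators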
Method in brief: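 Induction of reporter transcripts through a chimeric NR-Gal4 protein is quantified in transfected human HepG2 liver cells after 24 h chemical exposure, using RT-PCR with capillary electrophoresis detection and DMSO as baseline.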

[10] = biological target: Glucocorticoid receptor (Homo sapiens) (UniProt P04150); test: ATG_GR_TRANS: Attagene TRANS-FACTORIAL HepG2 Assay for human Glucocorticoid Receptor (GR) (AID 2282978); conditions: HepG2 Attagene TRANS GR reporter, mRNA transcription;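 note: activators score as hits since higher reporter transcript over DMSO is fitted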
Method in brief: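 Exogenous NR-GAL4 fusion activity was assessed through induced GAL4-UAS reporter transcripts in transfected human HepG2 cells, quantified after 24 h by RT-PCR and fluorescent capillary electrophoresis with DMSO as baseline.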

[11] = biological target: Bile acid receptor (Homo sapiens) (UniProt Q96RI1); test: ATG_FXR_TRANS: Attagene TRANS-FACTORIAL HepG2 Assay for Farnesoid X Receptor (FXR) (AID 2282979); conditions: HepG2 Attagene TRANS FXR-GAL4 reporter transcription;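 note: hits raise reporter mRNA above DMSO so AC50 marks FXR activation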
Method in brief: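 HepG2 cells were transiently transfected with GAL4-UAS reporters driven by chimeric NR-Gal4 proteins and dosed for 24 h. Reporter mRNA was quantified by RT-PCR, fluorescent labelling, HpaI digestion and capillary electrophoresis, with gain of signal scored versus DMSO.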

[12] = biological target: Oxysterols receptor LXR-alpha (Homo sapiens) (UniProt Q13133); test: ATG_LXRa_TRANS: Attagene TRANS-FACTORIAL HepG2 Assay for human Liver X Receptor alpha (LXRa) (AID 2282980); conditions: HepG2 Attagene TRANS reporter, LXRa transactivation
Method in brief: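 HepG2 cells transiently transfected with GAL4-UAS reporter units for chimeric NR-Gal4 proteins, exposed to chemicals for 24 h. Reporter mRNA quantified by RT-PCR and capillary electrophoresis; gain of signal fitted relative to DMSO.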

[13] = biological target: Oxysterols receptor LXR-beta (Homo sapiens) (UniProt P55055); test: ATG_LXRb_TRANS: Attagene TRANS-FACTORIAL HepG2 Assay for human Liver X Receptor beta (LXRb) (AID 2282981); conditions: HepG2 Attagene TRANS GAL4-LXRb reporter, mRNA
Method in brief: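 Multiplexed reporter assay, HepG2, 24 h dosing. Fluorescence of labelled RT-PCR products after capillary electrophoresis gives transcript level; positive fitting direction relative to DMSO.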

[14] = biological target: Transcriptional activator Myb (Homo sapiens) (UniProt P10242); test: ATG_Myb_CIS: Attagene CIS-FACTORIAL HepG2 Assay for human Myeloblastosis (Myb) Proto-Oncogene Transcription Factor (AID 2282986; active = hit-call score of the fitted dose curve at least 0.9, where 1 is the maximum; inactive = score below 0.9); conditions: HepG2 Attagene CIS-FACTORIAL Myb reporter transcription; actives raise or lower the signal
Method in brief: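 In this HepG2 transient-transfection format, cis-regulated reporter mRNA is quantified 24 h post-dosing by RT-PCR with capillary electrophoresis, fitted bidirectionally to DMSO baseline.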

[15] = biological target: Nuclear receptor subfamily 1 group I member 3 (Homo sapiens) (UniProt Q14994); test: ATG_CAR_TRANS: Attagene TRANS-FACTORIAL HepG2 Assay for human Constitutive Androstane Receptor (CAR) (AID 2282969); conditions: HepG2 Attagene TRANS-FACTORIAL CAR reporter;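 note: activators raise reporter mRNA above DMSO so AC50 marks induction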
Method in brief: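 Transiently transfected HepG2, multiplex TRANS reporters (CAR-Gal4 chimera driving GAL4-UAS reporter). 24 h dosing. Readout: reporter transcript by RT-PCR + capillary electrophoresis, fluorescence intensity; positive direction vs DMSO.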

[16] = biological target: Hepatocyte nuclear factor 4-alpha (Homo sapiens) (UniProt P41235); test: ATG_HNF4a_TRANS: Attagene TRANS-FACTORIAL HepG2 Assay for human Hepatocyte Nuclear Factor 4 alpha (HNF4a) (AID 2282982); conditions: HepG2 HNF4a transactivation reporter, mRNA readout
Method in brief: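 Endpoint reflects transcriptional activation of a GAL4-UAS reporter by an HNF4a-GAL4 chimera in transfected HepG2 cells, 24 h post-dosing. Fluorescence from RT-PCR products separated by capillary electrophoresis; DMSO baseline.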

[17] = biological target: Nuclear receptor subfamily 4 group A member 2 (Homo sapiens) (UniProt P43354); test: ATG_NURR1_TRANS: Attagene TRANS-FACTORIAL HepG2 Assay for human Nuclear Receptor Related Protein 1 (NURR1) (AID 2282985); conditions: HepG2 Attagene TRANS reporter, mRNA readout
Method in brief: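 Endpoint: reporter mRNA increase relative to DMSO. HepG2 cells transfected with reporter units, treated 24 h; RNA processed by RT-PCR, labelling, HpaI digestion and capillary electrophoresis.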

[18] = ATG_GAL4_TRANS: Attagene TRANS-FACTORIAL HepG2 Assay for GAL4 (Internal Marker) (AID 2282976); conditions: HepG2 Attagene TRANS GAL4 internal marker reporter
Method in brief: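 Background-control readout: GAL4-UAS reporter transcript in transiently transfected HepG2 cells after 24 h compound exposure. Measured by RT-PCR, 6-FAM primer extension, HpaI digest and capillary electrophoresis; gain-of-signal fit versus DMSO.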

[19] = ATG_M_06_TRANS: Attagene TRANS-FACTORIAL HepG2 Assay for M06 Transcription Factor (Internal Marker) (AID 2282983); conditions: HepG2 Attagene TRANS M06 internal marker reporter
Method in brief: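 mRNA levels of a reporter transcript, quantified as FAM fluorescence on capillary electrophoresis, served as readout. HepG2 cells expressing exogenous GAL4-chimera reporter constructs were exposed for 24 h. Gain of signal over DMSO was evaluated.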

[20] = ATG_M_32_TRANS: Attagene TRANS-FACTORIAL HepG2 Assay for M32 Transcription Factor (Internal Marker) (AID 2282984); conditions: HepG2 Attagene TRANS M32 internal marker reporter
Method in brief: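 Internal-marker readout from a multiplexed transcription reporter panel. HepG2 cells were transfected with GAL4-UAS reporter units, treated 24 hours, and reporter transcript levels determined by fluorescence after RT-PCR and capillary separation.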

Measured: AC50

Chain of Estrogen receptor (Homo sapiens) (P03372 whole entry, looked up, the tested form may be a part): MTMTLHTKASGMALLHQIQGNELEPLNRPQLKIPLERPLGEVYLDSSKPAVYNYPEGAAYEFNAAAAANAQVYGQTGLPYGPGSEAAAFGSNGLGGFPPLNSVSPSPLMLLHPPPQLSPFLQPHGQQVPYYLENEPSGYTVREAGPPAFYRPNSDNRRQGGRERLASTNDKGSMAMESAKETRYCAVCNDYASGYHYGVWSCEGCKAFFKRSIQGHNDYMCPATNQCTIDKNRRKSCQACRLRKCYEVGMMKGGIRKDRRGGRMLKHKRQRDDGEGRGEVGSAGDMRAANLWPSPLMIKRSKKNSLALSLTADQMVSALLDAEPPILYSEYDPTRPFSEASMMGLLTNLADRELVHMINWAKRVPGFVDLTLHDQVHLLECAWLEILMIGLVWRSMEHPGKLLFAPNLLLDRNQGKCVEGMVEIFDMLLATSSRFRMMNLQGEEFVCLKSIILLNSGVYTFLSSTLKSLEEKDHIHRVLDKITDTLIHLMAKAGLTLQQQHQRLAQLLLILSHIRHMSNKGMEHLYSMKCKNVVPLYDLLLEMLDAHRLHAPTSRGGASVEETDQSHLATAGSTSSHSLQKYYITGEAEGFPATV
Chain of Steroid hormone receptor ERR1 (Homo sapiens) (P11474 whole entry, looked up, the tested form may be a part): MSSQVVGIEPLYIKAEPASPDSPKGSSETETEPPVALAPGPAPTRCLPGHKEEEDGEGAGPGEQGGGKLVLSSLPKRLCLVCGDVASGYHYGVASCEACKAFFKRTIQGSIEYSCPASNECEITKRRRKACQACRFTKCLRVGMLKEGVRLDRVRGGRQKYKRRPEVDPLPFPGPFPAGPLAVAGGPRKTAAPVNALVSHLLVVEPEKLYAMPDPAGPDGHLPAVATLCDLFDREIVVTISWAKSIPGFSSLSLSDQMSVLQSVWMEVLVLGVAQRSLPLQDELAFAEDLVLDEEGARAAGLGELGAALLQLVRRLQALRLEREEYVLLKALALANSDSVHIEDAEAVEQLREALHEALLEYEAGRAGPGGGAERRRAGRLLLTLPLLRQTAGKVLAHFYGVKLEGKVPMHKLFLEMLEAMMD
Chain of X-box-binding protein 1 (Homo sapiens) (P17861 whole entry, looked up): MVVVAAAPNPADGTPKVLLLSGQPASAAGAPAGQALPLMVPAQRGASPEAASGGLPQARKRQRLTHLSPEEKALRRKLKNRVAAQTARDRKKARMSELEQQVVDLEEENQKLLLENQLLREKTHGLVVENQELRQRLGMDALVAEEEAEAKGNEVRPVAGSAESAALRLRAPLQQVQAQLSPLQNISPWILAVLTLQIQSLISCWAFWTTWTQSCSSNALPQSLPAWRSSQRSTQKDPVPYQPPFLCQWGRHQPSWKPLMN
Chain of Estrogen-related receptor gamma (Homo sapiens) (P62508 whole entry, looked up, the tested form may be a part): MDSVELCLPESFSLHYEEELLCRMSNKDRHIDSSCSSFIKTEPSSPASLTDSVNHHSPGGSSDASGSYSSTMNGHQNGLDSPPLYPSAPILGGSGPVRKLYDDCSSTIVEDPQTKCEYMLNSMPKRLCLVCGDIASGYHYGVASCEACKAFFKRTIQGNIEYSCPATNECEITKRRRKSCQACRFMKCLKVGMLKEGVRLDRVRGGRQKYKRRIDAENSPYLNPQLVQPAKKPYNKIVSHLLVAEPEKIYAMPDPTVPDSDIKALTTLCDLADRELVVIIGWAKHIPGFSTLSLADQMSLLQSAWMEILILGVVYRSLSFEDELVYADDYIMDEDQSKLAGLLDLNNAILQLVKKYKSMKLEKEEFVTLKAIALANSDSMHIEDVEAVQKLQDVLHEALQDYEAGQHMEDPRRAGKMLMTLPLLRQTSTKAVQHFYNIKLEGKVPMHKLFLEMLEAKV
Chain of Oxysterols receptor LXR-alpha (Homo sapiens) (Q13133 whole entry, looked up, the tested form may be a part): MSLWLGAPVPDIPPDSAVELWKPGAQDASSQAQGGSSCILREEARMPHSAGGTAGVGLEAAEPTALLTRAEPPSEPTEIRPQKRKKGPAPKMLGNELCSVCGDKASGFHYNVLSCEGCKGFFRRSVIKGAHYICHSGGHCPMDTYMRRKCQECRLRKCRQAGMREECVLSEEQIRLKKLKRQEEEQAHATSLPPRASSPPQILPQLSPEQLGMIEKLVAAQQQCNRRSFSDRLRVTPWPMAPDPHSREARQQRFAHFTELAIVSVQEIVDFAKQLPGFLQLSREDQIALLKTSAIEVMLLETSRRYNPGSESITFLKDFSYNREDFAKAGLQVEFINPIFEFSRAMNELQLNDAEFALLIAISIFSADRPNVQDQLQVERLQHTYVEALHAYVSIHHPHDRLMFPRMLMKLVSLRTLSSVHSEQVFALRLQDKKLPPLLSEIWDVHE
Chain of Nuclear receptor subfamily 4 group A member 2 (Homo sapiens) (P43354 whole entry, looked up): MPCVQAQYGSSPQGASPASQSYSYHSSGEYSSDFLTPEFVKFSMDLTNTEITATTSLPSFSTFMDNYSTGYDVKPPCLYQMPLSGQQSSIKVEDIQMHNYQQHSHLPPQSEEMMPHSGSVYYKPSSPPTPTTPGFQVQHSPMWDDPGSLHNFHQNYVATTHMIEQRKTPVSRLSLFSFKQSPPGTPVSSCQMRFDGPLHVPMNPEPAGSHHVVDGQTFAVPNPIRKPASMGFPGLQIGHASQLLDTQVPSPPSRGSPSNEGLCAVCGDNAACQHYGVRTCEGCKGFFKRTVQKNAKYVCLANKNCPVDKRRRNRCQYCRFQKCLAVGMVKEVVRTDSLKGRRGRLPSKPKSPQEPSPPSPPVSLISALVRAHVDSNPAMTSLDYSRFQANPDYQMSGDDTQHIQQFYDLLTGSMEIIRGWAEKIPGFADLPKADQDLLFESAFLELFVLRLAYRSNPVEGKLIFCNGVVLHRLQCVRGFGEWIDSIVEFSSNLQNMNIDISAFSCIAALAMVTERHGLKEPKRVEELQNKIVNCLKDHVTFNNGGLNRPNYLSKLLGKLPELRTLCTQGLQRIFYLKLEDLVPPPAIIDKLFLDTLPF
Chain of Transcriptional activator Myb (Homo sapiens) (P10242 whole entry, looked up): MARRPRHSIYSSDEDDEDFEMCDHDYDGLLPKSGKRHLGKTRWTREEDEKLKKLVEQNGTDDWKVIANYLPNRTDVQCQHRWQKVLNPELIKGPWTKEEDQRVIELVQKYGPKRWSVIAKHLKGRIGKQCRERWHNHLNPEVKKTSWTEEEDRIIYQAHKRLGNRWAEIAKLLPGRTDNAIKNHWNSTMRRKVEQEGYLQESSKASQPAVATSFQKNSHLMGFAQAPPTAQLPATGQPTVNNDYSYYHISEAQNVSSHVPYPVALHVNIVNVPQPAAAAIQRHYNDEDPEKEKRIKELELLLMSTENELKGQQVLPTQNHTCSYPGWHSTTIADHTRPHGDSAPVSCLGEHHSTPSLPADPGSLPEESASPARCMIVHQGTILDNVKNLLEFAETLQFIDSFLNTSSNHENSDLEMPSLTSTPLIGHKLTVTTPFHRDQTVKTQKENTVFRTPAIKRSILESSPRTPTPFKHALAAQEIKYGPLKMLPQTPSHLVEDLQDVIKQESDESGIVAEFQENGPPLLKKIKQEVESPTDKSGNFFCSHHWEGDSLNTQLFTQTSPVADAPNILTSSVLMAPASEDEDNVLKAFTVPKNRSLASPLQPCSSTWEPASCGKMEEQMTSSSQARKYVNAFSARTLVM
Chain of Oxysterols receptor LXR-beta (Homo sapiens) (P55055 whole entry, looked up, the tested form may be a part): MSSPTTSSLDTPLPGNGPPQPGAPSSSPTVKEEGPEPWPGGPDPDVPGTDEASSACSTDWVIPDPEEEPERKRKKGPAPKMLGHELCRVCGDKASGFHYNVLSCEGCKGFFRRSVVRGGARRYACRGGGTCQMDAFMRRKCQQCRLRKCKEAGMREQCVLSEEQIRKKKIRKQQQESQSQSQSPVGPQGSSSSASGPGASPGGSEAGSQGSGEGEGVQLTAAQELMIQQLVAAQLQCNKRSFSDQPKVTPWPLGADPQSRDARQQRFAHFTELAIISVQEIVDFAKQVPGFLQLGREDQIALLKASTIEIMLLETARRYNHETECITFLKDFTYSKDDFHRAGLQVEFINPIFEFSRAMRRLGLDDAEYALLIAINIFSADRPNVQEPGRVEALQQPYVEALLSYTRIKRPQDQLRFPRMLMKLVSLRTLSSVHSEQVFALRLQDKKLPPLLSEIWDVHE
Chain of Bile acid receptor (Homo sapiens) (Q96RI1 whole entry, looked up, the tested form may be a part): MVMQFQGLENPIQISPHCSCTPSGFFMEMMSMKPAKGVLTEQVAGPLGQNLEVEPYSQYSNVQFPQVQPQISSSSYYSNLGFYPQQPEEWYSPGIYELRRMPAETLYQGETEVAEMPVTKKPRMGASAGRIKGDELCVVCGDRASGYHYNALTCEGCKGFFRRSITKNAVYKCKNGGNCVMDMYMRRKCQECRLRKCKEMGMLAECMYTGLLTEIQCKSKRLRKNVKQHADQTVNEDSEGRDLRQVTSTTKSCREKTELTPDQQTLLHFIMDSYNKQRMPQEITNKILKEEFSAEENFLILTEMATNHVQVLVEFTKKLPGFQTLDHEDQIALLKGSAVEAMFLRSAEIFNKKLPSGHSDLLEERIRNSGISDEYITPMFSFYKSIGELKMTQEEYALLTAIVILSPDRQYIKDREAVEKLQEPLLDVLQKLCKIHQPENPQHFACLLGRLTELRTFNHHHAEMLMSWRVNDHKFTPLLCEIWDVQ
Chain of Hepatocyte nuclear factor 4-alpha (Homo sapiens) (P41235 whole entry, looked up, the tested form may be a part): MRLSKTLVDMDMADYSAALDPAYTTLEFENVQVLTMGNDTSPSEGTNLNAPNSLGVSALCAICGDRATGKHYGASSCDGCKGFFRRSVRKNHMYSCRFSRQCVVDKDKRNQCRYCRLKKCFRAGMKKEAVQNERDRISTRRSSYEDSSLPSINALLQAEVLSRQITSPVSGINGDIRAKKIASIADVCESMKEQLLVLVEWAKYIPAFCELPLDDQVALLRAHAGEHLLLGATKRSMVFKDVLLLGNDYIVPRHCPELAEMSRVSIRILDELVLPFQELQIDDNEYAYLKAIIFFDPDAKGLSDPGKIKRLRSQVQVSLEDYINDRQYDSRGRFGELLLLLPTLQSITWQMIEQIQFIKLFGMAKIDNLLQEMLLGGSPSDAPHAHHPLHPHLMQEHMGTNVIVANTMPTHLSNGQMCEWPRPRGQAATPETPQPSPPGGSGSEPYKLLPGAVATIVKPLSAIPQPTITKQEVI

CCCCCCCCCO
not listed: [15] | [16] | [17] | [18] | [19] | [20]
inactive: all other assays above

O=c1cc[nH]cc1
inactive: [1] | [2] | [4] | [15] | [7] | [11] | [12] | [16] | [17] | [14]
active: [3] 0.0823 µM

CCOCC(C)O (stereo not given)
not listed: [10] | [11] | [15] | [18] | [19] | [20]
inactive: all other assays above

C=C1CC/C=C(\C)CC[C@@H]2[C@@H]1CC2(C)C
active: [5] 14.3 µM
not listed: [8] | [10] | [12] | [13] | [15] | [16] | [20]
inactive: all other assays above

C1COCO1
not listed: [8] | [10] | [11] | [15] | [16] | [17] | [18]
inactive: all other assays above

Source: PubChem BioAssay (EPA / NIEHS)
